In PubChem BioAssay (NCI) one finds growth data, which are given here for 39 molecules.

Compounds without any hit were thinned out: in the full panel of roughly 83,000, 20% have a hit.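 In brief: 96-well plates, 48 h treatment, single concentration, percent growth endpoint.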 A number with no mark means an inactive call. The source made the active and inactive calls. Rule for the calls: active = growth percent below 10; inactive = the rest.

For one assay, the system named is TK-10 renal. As to the kind of experiment: NCI-60 one-dose screen, 48 h (100 = growth as untreated, 0 = no growth, -100 = all killed). Conditions: 10 µM unless noted.
As to `CC#Cc1nc2ccccc2c(=O)[nH]1`, the growth was 48%. Still for that read-out and setting: the same measure for `C[C@H](CCC(=O)O)[C@H]1CC[C@H]2[C@@H]3CC[C@@H]4/C(=C\c5ccco5)C(=O)/C(=C\c5ccco5)C[C@]4(C)[C@H]3CC[C@]12C`: 109%. Same read-out and setting: as for `Cc1cc(Nc2nc(-c3cccnc3)nc3ccccc23)n[nH]1`, the figure is 59.8%; as for `COc1cc(OC)c(/C=C/c2cc[n+](C)c3ccccc23)c(OC)c1`, 53.4%. Same read-out and setting: as for `CCCCCCCCCCCCCCCC[N+]1(CC)CCCC1`, the figure is -59.1% (active). Consider `CC(=O)OCC(=O)C1CCC=CC1OC(C)=O` (configuration not stated), for which the growth was 110%. On the same count and under the same terms, as for `COC1C/C(=N\O)C2OC(c3ccccc3)OCC2O1` (configuration not stated), the figure is 112%; as for `CC[C@H](Nc1nc(N)nc(C)c1C#N)c1nc2cccc(NCc3ccc(C(=O)NO)cc3)c2c(=O)n1-c1ccccc1`, 1.89% (active). Still for that read-out and setting: as for `Cc1nn(-c2ccccc2)c2nc(C)n(-c3ccc(Br)cc3)c(=O)c12`, the figure is 53.1%; as for `Cc1ccc2c(NCCCN(C)C)c3c(C)nn(C)c3nc2c1`, 28.4%; as for `NC(CC(=O)O)C(=O)OCc1ccccc1` (configuration not stated), 122%. In the case of `NCCN1CCN(c2nccc(-c3ccc4ccccc4c3)n2)CC1`, the growth was 73.9%. `Nc1ccc(Nc2nccc(-c3ccc4ccccc4c3)n2)cc1`: the growth was 58.7%. Regarding `CCCNc1nc(SC)nc(-c2cccc(N)c2)c1C#N`, the growth was 150%. For `CN(C)CCOc1ccc(-c2nc3ccc(-c4nc5ccc(N6CCN(C)CC6)cc5[nH]4)cc3[nH]2)cc1`, the growth was 90.7%. Still for that read-out and setting: the same measure for `CCCCCCCCCCCCN1CCCC(C)C1` (configuration not stated): 87.9%. As to `COc1ccc(-c2nc(Nc3cc(C)[nH]n3)c3ccccc3n2)cc1`, the growth was 53.3%. Same read-out and setting: as for `CN[C@@]12CC3(C=CC(=O)C=C3)O[C@]1(Cc1ccc(OC)cc1)N(C)C(=O)N2`, the figure is 88.6%; as for `COc1cc2cc(COc3nccc(-c4ccc(Cl)cc4)n3)c(=O)[nH]c2cc1OC`, 100%. With `Cc1ccc(S(=O)(=O)N(CCc2ccc(Cl)cc2)S(=O)(=O)c2ccc(C)cc2)cc1`, the growth is 83.9%.

As to `CC[C@H](Nc1cc(C)nc(N)n1)c1nc2cccc(NCc3ccc(C(=O)NO)cc3)c2c(=O)n1-c1ccccc1`, the growth is 32.1%. On the same count and under the same terms, as for `CN1CCCCC1CCN1c2ccccc2Sc2ccc(Br)cc21` (configuration not stated), the figure is 72.3%. `O=C1Nc2ccc(Br)cc2C12CC(c1ccccc1)=NN2` (configuration not stated): the growth is 77.8%.

For the molecule `O=C(N/N=C/c1ccc(O)cc1O)c1cccnc1`, the growth was 39.4%. On the same count and under the same terms, as for `O=C(Nc1ccc(F)cc1)Nc1ccc(CCO)cc1`, the figure is 112%; as for `C[C@@H]1CC[C@@H]2[C@@H]1[C@H](OC(=O)/C=C/c1ccccc1)[C@]1(C3CCCCC3)C[C@@H](OC(=O)CO)[C@@]2(C)O1`, 93.1%. As to `O=C1Nc2ccccc2/C1=C/C(=N/c1nnc(-c2ccccc2)s1)c1ccccc1`, the growth is -39.7% (active). For `CCCCCCCCOC(=O)CC[C@@H](C)[C@H]1CC[C@H]2[C@@H]3[C@H](OC(=O)CCN)C[C@@H]4C[C@H](OC(=O)CCN)CC[C@]4(C)[C@H]3C[C@H](OC(=O)CCN)[C@]12C`, the growth is 136%.

A further assay deals with ACHN renal. The description is as above. Conditions: 10 µM unless noted.
On to `Nc1cc2nc3ccccc3sc-2cc1=O`, for which the growth was 65.5%. Turning to `Cc1noc(C)c1-c1cc(O)cc(C(O)c2ccccc2)c1` (configuration not stated), the growth was 60.6%.

For the molecule `CCCCCC(=O)N(CCCC)CCCC`, the growth is 101%. As to `COc1ccc(/C=N\NC(=O)c2ccncc2)cc1O`, the growth is 102%. Consider `O=C(Cn1cc(CN2C(=O)c3ccccc3S2(=O)=O)nn1)Nc1ccc([N+](=O)[O-])cc1Cl`, for which the growth is 95.3%. On the same count and under the same terms, the same measure for `Oc1ccc(Nc2nccc(-c3ccc4ccccc4c3)n2)cc1`: 42.8%; for `O=C1C=CC(=O)c2c1nc1n2CCCC1`: 81.1%; for `Cc1cc(Nc2nc(N3CCOCC3)nc3ccccc23)n[nH]1`: 32.8%. Consider `Cc1ccc(C2CC3c4ccccc4C2C2CCCCN32)cc1` (configuration not stated), for which the growth is 97.8%. The same measure, in the same setting: as for `Cc1csc2ccc(Cl)cc12`, the figure is 95.5%; as for `O=S(=O)(Nc1ccc(F)c(Cl)c1)c1ccc(-c2cnc(C3CC3)o2)cc1`, 44.5%.

As for `CC#Cc1nc2ccccc2c(=O)[nH]1`, the growth was 28.8%. The same measure, in the same setting: as for `C[C@H](CCC(=O)O)[C@H]1CC[C@H]2[C@@H]3CC[C@@H]4/C(=C\c5ccco5)C(=O)/C(=C\c5ccco5)C[C@]4(C)[C@H]3CC[C@]12C`, the figure is 46.6%; as for `Cc1cc(Nc2nc(-c3cccnc3)nc3ccccc23)n[nH]1`, 38%; as for `COc1cc(OC)c(/C=C/c2cc[n+](C)c3ccccc23)c(OC)c1`, 71.8%.

On to `CCCCCCCCCCCCCCCC[N+]1(CC)CCCC1`, for which the growth was 9.99% (active). Same read-out and setting: the same measure for `CC(=O)OCC(=O)C1CCC=CC1OC(C)=O` (configuration not stated): 100%; for `COC1C/C(=N\O)C2OC(c3ccccc3)OCC2O1` (configuration not stated): 108%; for `CC[C@H](Nc1nc(N)nc(C)c1C#N)c1nc2cccc(NCc3ccc(C(=O)NO)cc3)c2c(=O)n1-c1ccccc1`: 4.61% (active). Same read-out and setting: the same measure for `Cc1nn(-c2ccccc2)c2nc(C)n(-c3ccc(Br)cc3)c(=O)c12`: 44.8%. As for `Cc1ccc2c(NCCCN(C)C)c3c(C)nn(C)c3nc2c1`, the growth is 27.2%. As for `NC(CC(=O)O)C(=O)OCc1ccccc1` (configuration not stated), the growth is 97.1%. With `NCCN1CCN(c2nccc(-c3ccc4ccccc4c3)n2)CC1`, the growth is 46.5%.

Consider `Nc1ccc(Nc2nccc(-c3ccc4ccccc4c3)n2)cc1`, for which the growth is 45.6%.

Turning to `CCCNc1nc(SC)nc(-c2cccc(N)c2)c1C#N`, the growth was 97.7%. Still for that read-out and setting: the same measure for `CN(C)CCOc1ccc(-c2nc3ccc(-c4nc5ccc(N6CCN(C)CC6)cc5[nH]4)cc3[nH]2)cc1`: 111%. Consider `CCCCCCCCCCCCN1CCCC(C)C1` (configuration not stated), for which the growth is 85.4%. In the case of `COc1ccc(-c2nc(Nc3cc(C)[nH]n3)c3ccccc3n2)cc1`, the growth is 42.8%. Same read-out and setting: as for `CN[C@@]12CC3(C=CC(=O)C=C3)O[C@]1(Cc1ccc(OC)cc1)N(C)C(=O)N2`, the figure is 44.4%.

On to `COc1cc2cc(COc3nccc(-c4ccc(Cl)cc4)n3)c(=O)[nH]c2cc1OC`, for which the growth is 102%. Consider `Cc1ccc(S(=O)(=O)N(CCc2ccc(Cl)cc2)S(=O)(=O)c2ccc(C)cc2)cc1`, for which the growth is 95.2%. On to `CC[C@H](Nc1cc(C)nc(N)n1)c1nc2cccc(NCc3ccc(C(=O)NO)cc3)c2c(=O)n1-c1ccccc1`, for which the growth is 79.9%. For the molecule `CN1CCCCC1CCN1c2ccccc2Sc2ccc(Br)cc21` (configuration not stated), the growth is 58.7%. For the molecule `O=C1Nc2ccc(Br)cc2C12CC(c1ccccc1)=NN2` (configuration not stated), the growth was 49.1%. On the same count and under the same terms, as for `O=C(N/N=C/c1ccc(O)cc1O)c1cccnc1`, the figure is 30.1%; as for `O=C(Nc1ccc(F)cc1)Nc1ccc(CCO)cc1`, 110%. Still for that read-out and setting: the same measure for `C[C@@H]1CC[C@@H]2[C@@H]1[C@H](OC(=O)/C=C/c1ccccc1)[C@]1(C3CCCCC3)C[C@@H](OC(=O)CO)[C@@]2(C)O1`: 14.8%; for `O=C1Nc2ccccc2/C1=C/C(=N/c1nnc(-c2ccccc2)s1)c1ccccc1`: -54.8% (active). With `CCCCCCCCOC(=O)CC[C@@H](C)[C@H]1CC[C@H]2[C@@H]3[C@H](OC(=O)CCN)C[C@@H]4C[C@H](OC(=O)CCN)CC[C@]4(C)[C@H]3C[C@H](OC(=O)CCN)[C@]12C`, the growth was 96.2%.
